In PubChem BioAssay (Tox21):
Records with an inconclusive call do not appear. The source made the active and inactive calls. Unless noted, calls come from the whole dose curve; as a rule, active = well fitted curve in the direction sought with a large enough effect in the repeat runs; inconclusive = weak or mixed curves; inactive = no such curve, though single readings can be large; an effect the other way counts as inactive or inconclusive.

How the values were obtained:
[1] = qHTS assay to identify small molecule agonists of the peroxisome proliferator-activated receptor delta (PPARd) signaling pathway - cell viability counter screen (AID 743211); note: nearly all actives have a fitted effect of over 55% in size
In short: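 Viability was measured as CellTiter-Glo luminescence (30 min, room temperature) in the same wells as the beta-lactamase readout. GeneBLAzer PPARd UAS-bla HEK293H cells received compound after 5 h plating and were incubated 17 h at 37 C.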

[2] = qHTS assay to identify small molecule antagonists of the peroxisome proliferator-activated receptor delta (PPARd) signaling pathway - cell viability counter screen (AID 743213); note: nearly all actives have a fitted effect of over 50% in size
In short: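 PPARd-bla HEK293H cells were treated with compounds plus agonist L165041 (300 nM final) for 17 h at 37 C. Viability was then read in the same wells by CellTiter-Glo luminescence after 30 min at room temperature.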

[3] = qHTS assay to identify small molecule agonists of the farnesoid-X-receptor (FXR) signaling pathway - cell viability counter screen (AID 743218); note: nearly all actives have a fitted effect of over 45% in size
In short: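 Viability of FXR-bla HEK 293T cells is measured by ATP-based CellTiter-Glo luminescence following 16 h compound treatment at 37 C and a prior 2 h room-temperature beta-lactamase substrate step.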

[4] = qHTS assay to identify small molecule antagonists of the farnesoid-X-receptor (FXR) signaling pathway - cell viability counter screen (AID 743221; active = well fitted cell-killing curve with a large enough effect in the repeat runs, not every such curve was filed as active; note: nearly all actives have a fitted effect of over 50% in size)
In short: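 Cytotoxicity counter screen run in the FXR-bla reporter wells: HEK 293T cells exposed to compound with 50 uM (final) chenodeoxycholic acid for 16 h, 37 C, then viability measured by CellTiter-Glo luminescence after 30 min, room temperature.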

[5] = qHTS assay to identify small molecule agonists of the vitamin D receptor (VDR) signaling pathway - cell viability counter screen (AID 743224); note: series mostly up to about 63 µM; nearly all actives have a fitted effect of over 50% in size
In short: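 Compounds were pin-transferred onto VDR-bla cells plated 4 h earlier; following 16 h incubation at 37C, cell viability was quantified by CellTiter-Glo luminescence after 30 min at room temperature.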

[6] = qHTS assay to identify small molecule antagonists of the vitamin D receptor (VDR) signaling pathway - cell viability counter screen (AID 743225); note: nearly all actives have a fitted effect of over 50% in size
In short: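 Cytotoxicity counter screen read by CellTiter-Glo luminescence (30 min, room temperature) in the same wells as the VDR-bla antagonist readout. HEK 293T VDR-UAS-bla cells had 16 h at 37C with compound and 3 nM (final) 1-alpha,25-dihydroxyvitamin D3, then 2 h with FRET substrate.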

[7] = qHTS assay to identify small molecule agonists of the NFkB signaling pathway (AID 1159509; active = well fitted curve in the direction sought with a large enough effect in the signal ratio in the repeat runs, not every such curve was filed as active; the % refers to the signal ratio; note: series mostly up to about 61 µM)
In short: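 Agonist activity was read as beta-lactamase-driven FRET change (460 and 530 nm emission, 405 nm excitation) following 1.5 hr substrate loading at room temperature. Beforehand, ME-180 NFkB-bla reporter cells were treated with compounds for 5 hr at 37 C.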

[8] = qHTS assay to identify small molecule agonists of the NFkB signaling pathway - cell viability counter screen (AID 1159515; calls by dose curve; note: series mostly up to about 61 µM; nearly all actives have a fitted effect of over 55% in size)
In short: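 Parallel cytotoxicity counter screen in ME-180 cells carrying an NFkB-response-element beta-lactamase reporter, 2,000 cells/well. Compound exposure lasted 5 hr at 37 C, 5% CO2. Cell viability was quantified by CellTiter-Glo luminescence.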

[9] = qHTS assay to identify small molecule agonists of the endoplasmic reticulum stress response signaling pathway (AID 1159516; active = well fitted activation curve with a large enough effect in the signal ratio in the repeat runs, not every such curve was filed as active; the % refers to the signal ratio)
In short: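 Using a HeLa line with an ESRE-driven beta-lactamase gene, agonist activity was measured by FRET substrate fluorescence (460 and 530 nm emission) after cells were treated with compounds for 5 hr at 37 C and 5% CO2.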

[10] = qHTS assay to identify small molecule agonists of the endoplasmic reticulum stress response signaling pathway - cell viability counter screen (AID 1159517; calls by dose curve)
In short: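 In parallel with the ESRE reporter read, cytotoxicity was scored by CellTiter-Glo luminescence (30 min, room temperature) on HeLa ESRE-bla cells dosed for 5 hr.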

[11] = qHTS assay to identify small molecule antagonists of the retinoid-related orphan receptor gamma (ROR-gamma) signaling pathway - cell viability counter screen (AID 1159520); note: nearly all actives have a fitted effect of over 50% in size
In short: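 Tet-on ROR gamma CHO cells were given compounds for 2 hr, then doxycycline hyclate at 1 uM final, and incubated 16 hr at 37 C. Viability was measured as ATP content by CellTiter-Glo luminescence.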

[12] = qHTS assay to identify small molecule agonists of the AP-1 signaling pathway (AID 1159526; calls by dose curve)
[13] = molecular target: Vitamin D3 receptor (Homo sapiens) (UniProt P11473); assay: qHTS assay to identify small molecule agonists of the vitamin D receptor (VDR) signaling pathway (AID 743222; calls by dose curve)
In short: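 Fluorescence from cleaved LiveBLAzer B/G FRET substrate served as readout. VDR-bla cells had been treated 16 h at 37C with test compounds in DMSO, following a 4 h settling period, and substrate was loaded for 2 h at RT.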

[14] = molecular target: Vitamin D3 receptor (Homo sapiens) (UniProt P11473); assay: qHTS assay to identify small molecule antagonists of the vitamin D receptor (VDR) signaling pathway (AID 743223; active = well fitted inhibition curve with a large enough effect in the signal ratio in the repeat runs, not every such curve was filed as active; the % refers to the signal ratio)
In short: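 Antagonist mode: compound added to VDR-bla cells alongside agonist 1alpha,25-dihydroxyvitamin D3 (3 nM final), incubation 16 h at 37C. Read-out is LiveBLAzer FRET fluorescence, 2 h at room temperature.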

[15] = qHTS assay to identify small molecule agonists of the AP-1 signaling pathway - cell viability counter screen (AID 1159525; calls by dose curve; note: nearly all actives have a fitted effect of over 55% in size)
In short: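 Same-well cytotoxicity counter screen of the Tox21 10K library in ME-180 cells. The readout is ATP-dependent luminescence after 5 h compound treatment. Data are normalised to DMSO and tetra n-octyl ammonium bromide controls.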

[16] = molecular target: Peroxisome proliferator-activated receptor delta (Homo sapiens) (UniProt Q03181); assay: qHTS assay to identify small molecule agonists of the peroxisome proliferator-activated receptor delta (PPARd) signaling pathway (AID 743212; calls by dose curve)
In short: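 Tox21 library screened in GeneBLAzer PPARd UAS-bla HEK293H cells. After compound treatment at 37 C, a FRET-based beta-lactamase substrate was applied for 2 h and fluorescence recorded.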

[17] = molecular target: Peroxisome proliferator-activated receptor delta (Homo sapiens) (UniProt Q03181); assay: qHTS assay to identify small molecule antagonists of the peroxisome proliferator-activated receptor delta (PPARd) signaling pathway (AID 743215; active = well fitted inhibition curve with a large enough effect in the signal ratio in the repeat runs, not every such curve was filed as active; the % refers to the signal ratio;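 note: cells stimulated with agonist L165041 at 300 nM final during compound exposure; series mostly up to about 62 µM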)
In short: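 Plated HEK293H PPARd-bla cells rested 5 h at 37 C and 5% CO2. Compound, then agonist L165041 at 300 nM final, was added; 17 h at 37 C followed. Substrate loading, 2 h room temperature, fluorescence measured.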

[18] = molecular target: Nuclear receptor ROR-gamma (Homo sapiens) (UniProt P51449); assay: qHTS assay to identify small molecule antagonists of the retinoid-related orphan receptor gamma (ROR-gamma) signaling pathway (AID 1159521)
In short: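 Antagonist read-out: drop in luminescence (ONE-Glo) from an RORE-LUC reporter in CHO cells with doxycycline-inducible ROR-gamma; 2 hr compound pretreatment, 1 uM doxycycline, 16 hr incubation at 37 C.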

[19] = molecular target: Bile acid receptor (Homo sapiens) (UniProt Q96RI1); assay: qHTS assay to identify small molecule agonists of the farnesoid-X-receptor (FXR) signaling pathway (AID 743220; active = well fitted activation curve with a large enough effect in the signal ratio in the repeat runs, not every such curve was filed as active; the % refers to the signal ratio)
In short: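 FXR-UAS-bla HEK 293T cells carrying a UAS-driven beta-lactamase reporter were plated for 5 h at 37C/5% CO2, then exposed to DMSO-dissolved Tox21 10K compounds for 16 h at 37C. A LiveBLAzer B/G FRET substrate was loaded for 2 h at room temperature before fluorescence reading.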

[20] = molecular target: Bile acid receptor (Homo sapiens) (UniProt Q96RI1); assay: qHTS assay to identify small molecule antagonists of the farnesoid-X-receptor (FXR) signaling pathway (AID 743217; active = well fitted inhibition curve with a large enough effect in the signal ratio in the repeat runs, not every such curve was filed as active; the % refers to the signal ratio)
In short: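 Screen of the Tox21 10K library in quantitative HTS format using FXR-UAS-bla HEK 293T reporter cells. Agonist chenodeoxycholic acid, 50 uM final, added with compounds; 16 h incubation at 37 °C; beta-lactamase FRET fluorescence measured.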

Measured: Potency

Sequence of Bile acid receptor (Homo sapiens) (Q96RI1 whole entry, looked up): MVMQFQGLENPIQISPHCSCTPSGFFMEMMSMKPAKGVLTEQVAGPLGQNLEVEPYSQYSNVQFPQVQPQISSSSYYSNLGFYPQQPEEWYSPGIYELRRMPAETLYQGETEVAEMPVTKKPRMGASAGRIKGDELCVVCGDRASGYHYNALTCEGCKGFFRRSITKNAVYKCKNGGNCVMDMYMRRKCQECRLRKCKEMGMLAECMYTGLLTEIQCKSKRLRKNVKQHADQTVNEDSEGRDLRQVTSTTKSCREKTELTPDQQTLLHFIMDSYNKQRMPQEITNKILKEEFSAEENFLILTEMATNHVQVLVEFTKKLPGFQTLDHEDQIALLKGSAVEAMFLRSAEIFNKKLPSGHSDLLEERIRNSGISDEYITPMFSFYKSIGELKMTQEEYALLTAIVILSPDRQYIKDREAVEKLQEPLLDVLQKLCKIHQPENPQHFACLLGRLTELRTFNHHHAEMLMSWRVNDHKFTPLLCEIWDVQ
Sequence of Vitamin D3 receptor (Homo sapiens) (P11473 whole entry, looked up): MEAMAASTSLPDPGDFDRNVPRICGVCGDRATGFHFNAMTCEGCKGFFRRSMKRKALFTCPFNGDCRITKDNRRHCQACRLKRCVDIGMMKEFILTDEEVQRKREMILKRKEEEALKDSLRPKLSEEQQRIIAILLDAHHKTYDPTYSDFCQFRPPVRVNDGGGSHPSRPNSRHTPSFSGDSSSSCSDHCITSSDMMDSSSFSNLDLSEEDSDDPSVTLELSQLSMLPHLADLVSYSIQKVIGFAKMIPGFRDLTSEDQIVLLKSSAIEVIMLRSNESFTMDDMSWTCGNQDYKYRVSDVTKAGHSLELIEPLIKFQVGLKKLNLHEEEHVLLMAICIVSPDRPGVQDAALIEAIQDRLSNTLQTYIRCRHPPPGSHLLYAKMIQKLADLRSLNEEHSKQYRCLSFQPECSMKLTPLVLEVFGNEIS
Sequence of Peroxisome proliferator-activated receptor delta (Homo sapiens) (Q03181 whole entry, looked up): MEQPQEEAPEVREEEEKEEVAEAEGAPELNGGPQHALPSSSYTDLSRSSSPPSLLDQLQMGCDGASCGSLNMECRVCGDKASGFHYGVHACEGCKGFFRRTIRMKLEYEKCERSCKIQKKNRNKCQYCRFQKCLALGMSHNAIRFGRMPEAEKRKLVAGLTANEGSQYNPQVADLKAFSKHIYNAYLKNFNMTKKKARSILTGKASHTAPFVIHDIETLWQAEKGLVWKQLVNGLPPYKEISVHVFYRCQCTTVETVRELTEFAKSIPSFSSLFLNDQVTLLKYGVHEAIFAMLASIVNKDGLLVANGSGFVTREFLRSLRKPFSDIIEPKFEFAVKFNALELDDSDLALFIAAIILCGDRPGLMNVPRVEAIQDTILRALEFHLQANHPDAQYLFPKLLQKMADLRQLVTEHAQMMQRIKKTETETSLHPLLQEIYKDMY

CCOc1ccc2nc(N)sc2c1
not listed: [13] | [14] | [15] | [16] | [17] | [18] | [19] | [20]
inactive: all other assays above

C=O
not listed: [16] | [17] | [18] | [19] | [20]
inactive: all other assays above

COC(C)CCO (stereo not given)
not listed: [16] | [17] | [18] | [19] | [20]
inactive: all other assays above

OCC(CBr)(CBr)CBr
not listed: [2] | [10] | [13] | [14] | [15] | [19] | [20]
inactive: all other assays above

CCCS(=O)c1ccc2nc(NC(=O)OC)[nH]c2c1 (stereo not given)
not listed: [10] | [14] | [15] | [17] | [20]
inactive: all other assays above

COc1cc2c(cc1N)oc1ccccc12
inactive: [17] | [19] | [4] | [14] | [6] | [7] | [8] | [9] | [11] | [18] | [12]

CC1=C2[C@H](/C=C(\C)C(=O)O)CC[C@@H](C)[C@H]2CC1
not listed: [10] | [12] | [13] | [14] | [16] | [17]
inactive: all other assays above

NC(=O)NS(=O)(=O)c1ccc(Cl)cc1
not listed: [1] | [2] | [13] | [18] | [20]
inactive: all other assays above

CN(C)CCOc1ccccc1Cc1ccccc1
not listed: [4] | [10] | [12] | [13] | [19] | [20]
inactive: all other assays above

OCCN(CCO)c1ccccc1
not listed: [16] | [17] | [18] | [20]
inactive: all other assays above

COc1ccc2nc(NC(=O)Nc3ccccc3)sc2c1
not listed: [10] | [12] | [16] | [17] | [19] | [20]
inactive: all other assays above

NCCC(O)(P(=O)(O)O)P(=O)(O)O
not listed: [5] | [10] | [13] | [14] | [18]
inactive: all other assays above

O=c1[nH]c(=O)n([C@H]2C[C@H](O)[C@@H](CO)O2)cc1C(F)(F)F
not listed: [10] | [13] | [18] | [20]
inactive: all other assays above
